Data on 11 compounds can be found in PubChem BioAssay (NCATS).

Assay [1] in a line: Quantitative High-Throughput drug screen in 47 multiple myeloma cell lines against the NCATS MIPE library collection: JIM3_ECACC cell viability assay (AID 1918963; note: nearly all actives have a fitted effect of over 35% in size). A digest of the protocol:
(§1)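 Steps: seed 500 cells per well; pin-transfer MIPE 4.0 library; incubate 48 h at 37C, 5% CO2, humidified; add CellTiter-Glo, 5 min room temperature; read luminescence.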

Assay [2] in a line: Quantitative High-Throughput drug screen in 47 multiple myeloma cell lines against the NCATS MIPE library collection: JIM1_ECACC cell viability assay (AID 1918964). The essentials: (§2)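 Approved and investigational drugs from MIPE 4.0 were added by pin tool to 500 cells per well. After 48 hours at 37C, ATP-based CellTiter-Glo luminescence indicated remaining viability.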
The nature of assay [3]: Quantitative High-Throughput drug screen in 47 multiple myeloma cell lines against the NCATS MIPE library collection: INA6_PLB cell viability assay (AID 1918965; note: nearly all actives have a fitted effect of over 55% in size). The essentials:
(§3)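 CellTiter-Glo luminescence (ATP) after 48 h compound exposure, 37C/5% CO2; 500 cells/well; MIPE 4.0 approved/investigational drugs pinned in; DMSO = 100%, media only = 0% viability.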

Assay [4] in a line: Quantitative High-Throughput drug screen in 47 multiple myeloma cell lines against the NCATS MIPE library collection: JJN3_DSMZ cell viability assay (AID 1918966; note: nearly all actives have a fitted effect of over 50% in size). The essentials:
as §2

Assay [5] can be described thus: Quantitative High-Throughput drug screen in 47 multiple myeloma cell lines against the NCATS MIPE library collection: Karpas25_ECACC cell viability assay (AID 1918968; note: nearly all actives have a fitted effect of over 35% in size). A digest of the protocol: as §2
Assay [6] in a line: Quantitative High-Throughput drug screen in 47 multiple myeloma cell lines against the NCATS MIPE library collection: KMS27_JCRB cell viability assay (AID 1918970). Note: nearly all actives have a fitted effect of over 30% in size. The note with it: KMS27 myeloma cells, CellTiter-Glo ATP viability, 48 h; viability (% of DMSO): at 45.8 µM (top of the series). A digest of the protocol:
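KMS27_JCRB myeloma cells, 500 per well, exposed 48 h at 37 C, 5% CO2 to MIPE 4.0 compounds. Viability from ATP by CellTiter-Glo luminescence, normalized to DMSO (100%) and medium-only (0%) wells.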
A general note: In ATP-based viability assays light output follows the ATP content of the culture.

Assay [7] can be described thus: Quantitative High-Throughput drug screen in 47 multiple myeloma cell lines against the NCATS MIPE library collection: KMS12BM_JCRB cell viability assay (AID 1918971). Note: nearly all actives have a fitted effect of over 35% in size. The essentials: (§4)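 We plated 500 myeloma cells per well, pinned in MIPE 4.0 compounds, and incubated for 48 hours at 37C. ATP was then quantified with CellTiter-Glo, with DMSO and media-only wells defining 100% and 0%.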

Assay [8] can be described thus: Quantitative High-Throughput drug screen in 47 multiple myeloma cell lines against the NCATS MIPE library collection: KMS12PE_JCRB cell viability assay (AID 1918972). Note: nearly all actives have a fitted effect of over 30% in size. A digest of the protocol: as §3
The nature of assay [9]: Quantitative High-Throughput drug screen in 47 multiple myeloma cell lines against the NCATS MIPE library collection: KMS20_JCRB cell viability assay (AID 1918973). Note: nearly all actives have a fitted effect of over 45% in size. A digest of the protocol: as §2
A short description of assay [10]: Quantitative High-Throughput drug screen in 47 multiple myeloma cell lines against the NCATS MIPE library collection: KMS26_JCRB cell viability assay (AID 1918975). Note: nearly all actives have a fitted effect of over 45% in size. The essentials: as §4
Assay [11] is described as follows: Quantitative High-Throughput drug screen in 47 multiple myeloma cell lines against the NCATS MIPE library collection: MMM1_PLB cell viability assay (AID 1918976). Note: nearly all actives have a fitted effect of over 35% in size. A digest of the protocol:
(§5)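 500 cells/well; MIPE 4.0 drugs pin-transferred; 48 h, 37C, 5% CO2. CellTiter-Glo, 5 min RT, luminescence. Controls: DMSO 100%, media 0%.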

A short description of assay [12]: Quantitative High-Throughput drug screen in 47 multiple myeloma cell lines against the NCATS MIPE library collection: MOLP8_DSMZ cell viability assay (AID 1918977). Note: nearly all actives have a fitted effect of over 45% in size. The essentials:
as §5

Assay [13] can be described thus: Quantitative High-Throughput drug screen in 47 multiple myeloma cell lines against the NCATS MIPE library collection: NCIH929_DSMZ cell viability assay (AID 1918978). Note: nearly all actives have a fitted effect of over 35% in size. The essentials: as §5
Assay [14] can be described thus: Quantitative High-Throughput drug screen in 47 multiple myeloma cell lines against the NCATS MIPE library collection: MM1S_ATCC cell viability assay (AID 1918980). Note: nearly all actives have a fitted effect of over 45% in size. The essentials: as §5
Assay [15] can be described thus: Quantitative High-Throughput drug screen in 47 multiple myeloma cell lines against the NCATS MIPE library collection: MM1R_ATCC cell viability assay (AID 1918981). Note: nearly all actives have a fitted effect of over 35% in size. The essentials:
as §5

Assay [16] is described as follows: Quantitative High-Throughput drug screen in 47 multiple myeloma cell lines against the NCATS MIPE library collection: KHM11_PLB cell viability assay (AID 1918962). Note: nearly all actives have a fitted effect of over 35% in size. The essentials:
as §1

Assay [17] can be described thus: Quantitative High-Throughput drug screen in 47 multiple myeloma cell lines against the NCATS MIPE library collection: OCIMY1_PLB cell viability assay (AID 1918979). Note: nearly all actives have a fitted effect of over 35% in size. A digest of the protocol: as §5
Assay [18] is described as follows: Quantitative High-Throughput drug screen in 47 multiple myeloma cell lines against the NCATS MIPE library collection: H1112_PLB cell viability assay (AID 1918967; note: nearly all actives have a fitted effect of over 30% in size). A digest of the protocol: as §2
Assay [19] in a line: Quantitative High-Throughput drug screen in 47 multiple myeloma cell lines against the NCATS MIPE library collection: KMS21BM_JCRB cell viability assay (AID 1918974). The note with it: ATP luminescence, 48 h; viability: at 45.8 µM (top of the series). The essentials:
as §2

Each structure is given as a SMILES string. Results filed as inconclusive are left out. Activity calls are given as the source filed them. Calls come from the whole dose curve; as a rule, active = well fitted curve in the direction sought with a large enough effect; inconclusive = small, poorly fitted or top-dose-only effect, or another doubt; inactive = no such curve, though single readings can be large; an effect the other way counts as inactive or inconclusive.
Potency is the fitted concentration of half-maximal effect.

Consider `O=C1NCCc2[nH]c(-c3ccncc3)cc21`, for which the Potency in assay [1] is 7.43 µM (active); in [2], 662 nM (active); in assay [3] it was 1.32 µM (active); in assay [4] it was 2.09 µM (active); in assay [5], 2.96 µM (active); in assay [6] it was 1.32 µM (active). In addition, the Potency in [7] is 3.72 µM (active); in [8], 6.62 µM (active); in [9] it was 2.64 µM (active); in assay [10], 3.32 µM (active); in [11], 16.6 µM (active); in assay [12] it was 1.66 µM (active). Also, the figures for the Potency in assay [13], in [14] and in assay [15] were 2.64 µM (active), 3.72 µM (active) and 2.64 µM (active), respectively.

With `CCCc1nc(C(C)(C)O)c(C(=O)O)n1Cc1ccc(-c2ccccc2-c2nn[nH]n2)cc1`, the Potency entry in assay [16], in [1], in assay [4], in assay [5], in assay [6] and in assay [8] was “inactive” throughout. Further, the Potency result in [9], in assay [13], in assay [17] and in assay [15] was “inactive” throughout.

As for `C=C(C)[C@@H]1CC[C@]2(C)CC[C@]3(C)[C@H](CC[C@@H]4[C@@]5(C)CC[C@H](O)C(C)(C)[C@H]5CC[C@]43C)[C@@H]12`, the Potency result in assay [1], in [2], in assay [3], in assay [4], in [18] and in [5] was “inactive” in each case. The Potency result in [6], in [7], in [8], in assay [9], in [10] and in [12] was “inactive” in each case. The Potency entry in assay [13] and in assay [15] was “inactive” in each case.

As for `Oc1cc2c(cc1O)C1c3ccc(O)c(O)c3OCC1(O)C2` (centres undefined), the Potency entry in [16], in assay [1], in [18], in assay [6], in [7] and in [8] was “inactive” throughout. The Potency entry in assay [10], in assay [12], in [13], in assay [17] and in assay [15] was “inactive” throughout. Further, the Potency in [14] is 9.35 µM (active).

Consider `O=C(CCCCCCC(=O)Nc1cccnc1)NO`, for which the Potency in [1] was 16.6 µM (active); in [2] it was 4180 nM (active); in assay [3] it was 0.833 µM (active); in [4] it was 4.18 µM (active); in [18], 5.9 µM (active); in [5], 1.66 µM (active). Also, the Potency is 7.43 µM (active) in assay [6]; 1.87 µM (active) in assay [7]; 2.96 µM (active) in assay [8]; 3.32 µM (active) in assay [9]; 2.35 µM (active) in assay [19]; 3.72 µM (active) in [10]. Moreover, the Potency in assay [12] is 3.32 µM (active); in assay [13], 3.72 µM (active); in [17] it was 14.8 µM (active); in assay [14] it was 3.32 µM (active); in [15], 2.64 µM (active).

Turning to `O=C(NNC(=O)c1ccc(CNS(=O)(=O)c2ccc(F)c(Cl)c2)cc1)c1ccccc1`, the Potency entry in [16], in assay [1], in [4], in [5], in assay [6] and in [9] was “inactive” throughout. The Potency entry in assay [12], in assay [13], in assay [17] and in assay [15] was “inactive” each time.

Consider `Oc1cc(-c2nc(-c3ccccc3)[nH]c2-c2ccncc2)ccc1Cl`, for which the Potency was 1.18 µM (active) in [16]; 20.9 µM (active) in assay [1]; 18.7 µM (active) in [4]; 2.96 µM (active) in [5]; 2.64 µM (active) in assay [6]; 20.9 µM (active) in assay [7]. The Potency was 14.8 µM (active) in assay [8]; 8.33 µM (active) in assay [9]; 16.6 µM (active) in [10]; 18.7 µM (active) in [11]; 16.6 µM (active) in assay [12]; 3.72 µM (active) in assay [13]. Further, the Potency in assay [14] was 4.69 µM (active); in assay [15], 14.8 µM (active).

`CCC(C(=O)O)C1CCC(C)C(C(C)C(O)C(C)C(=O)C(CC)C2OC3(C=CC(O)[C@@]4(CC[C@](C)(C5CC[C@@](O)(CC)C(C)O5)O4)O3)C(C)CC2C)O1` (some centres undefined): the Potency in assay [1] is 1.48 µM (active); in assay [2], 332 nM (active); in assay [3], 1.66 µM (active); in assay [4], 1.05 µM (active); in [18], 8.33 µM (active); in assay [5], 7.43 µM (active). Moreover, the Potency in assay [6] is 0.743 µM (active); in [7], 0.148 µM (active); in assay [8], 0.743 µM (active); in assay [10] it was 0.526 µM (active); in [11], 6.62 µM (active); in assay [12], 0.743 µM (active). Moreover, the Potency in assay [13] was 10.5 µM (active); in [17] it was 5.26 µM (active); in assay [14], 2.35 µM (active); in assay [15] it was 3.72 µM (active).

Turning to `CC(C(C)N1CC(=O)NC(=O)C1)N1CC(=O)NC(=O)C1` (centres undefined), the Potency entry in assay [16], in [1], in assay [5], in [9], in [13] and in assay [14] was “inactive” throughout. For the same compound, the Potency in assay [7] is 0.59 µM (active); in [8] it was 1.32 µM (active); in [12], 0.0105 µM (active).

With `C[C@H]1O[C@H](O[C@H]2[C@H](O)[C@@H](O)[C@@H](O[C@H]3[C@H](O)[C@@H](O)C(O)O[C@H]3CO)O[C@H]2CO)[C@H](O)[C@@H](O)[C@H]1N[C@H]1C=C(CO)[C@@H](O)[C@H](O)[C@@H]1O` (some centres undefined), the Potency entry in assay [16], in assay [1], in [3], in assay [10], in [12] and in [14] was “inactive” throughout. The Potency entry in [15] is “inactive”.

Consider `CC(=O)SCC(Cc1ccccc1)C(=O)NCC(=O)OCc1ccccc1` (centres undefined), for which the Potency was 3.72 µM (active) in assay [1]; 2960 nM (active) in assay [2]; 0.935 µM (active) in [3]; 5.9 µM (active) in assay [4]; 1.66 µM (active) in assay [18]; 1.05 µM (active) in assay [5]. Besides, the Potency was 0.662 µM (active) in assay [6]; 2.35 µM (active) in assay [7]; 1.66 µM (active) in [8]; 2.35 µM (active) in assay [9]; 18.7 µM (active) in assay [10]; 7.43 µM (active) in [11]. Besides, the Potency in assay [13] was 1.05 µM (active); in [14] it was 0.59 µM (active); in [15] it was 3.72 µM (active).
